Results filed as inconclusive are left out. Calls of active or inactive are those of the source. Unless noted, calls come from the whole dose curve; as a rule, active = well fitted curve in the direction sought with a large enough effect; inconclusive = small, poorly fitted or top-dose-only effect, or another doubt; inactive = no such curve, though single readings can be large; an effect the other way counts as inactive or inconclusive.
Assays:
[1] = Cytometric Cell-Based qHTS for Inhibitors of the mTORC1 Signaling Pathway in MEF (Tsc2-/-, p53-/-) Cells (AID 2660);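 note: Tsc2 and p53 null MEFs carrying empty vector with compound for 24 h; percent of cells above a phospho-rpS6 to PI ratio cutoff in each well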
Procedure, shortened: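 Cells are plated, treated with compound for 24 hrs at 37 degree Celsius, then fixed, blocked and immunostained for phospho-rpS6 Ser235/236. Propidium iodide counterstain follows. Per-well % positive cells is derived from the PI-normalized phospho-S6 signal.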

[2] = High Content Imaging Cell-Based qHTS for Inhibitors of the mTORC1 Signaling Pathway in MEF (Tsc2-/-, p53-/-) Cells (AID 2666); details: at 38.3 µM (top of the series);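 note: percent of cells scored positive for phospho-rpS6 Ser235/236 immunostaining by imaging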
Procedure, shortened: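 Cells were plated, dosed with compound after 24 hrs, and incubated another 24 hrs at 37 degree Celsius. Fixed cells were immunostained for phospho-rpS6 Ser235/236 and counterstained, and the normalized signal was scored as % active cells against rapamycin and DMSO controls.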

[3] = High Content Imaging Cell-Based qHTS for Inhibitors of the mTORC1 Signaling Pathway in MEF Cells (AID 2667);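 note: Tsc2-/- p53-/- MEFs stably re-expressing wild-type Tsc2 exposed 24 h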
Procedure, shortened: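 Immunofluorescence for rpS6 phosphorylation in MEFs of Tsc2-/-, p53-/- background rescued with WT Tsc2. Compound exposure lasted 24 hrs. Inhibition was scored against rapamycin-treated control wells.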

[4] = Cytometry Cell-Based qHTS for Inhibitors of the mTORC1 Signaling Pathway in MEF cells (AID 2668);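 note: Tsc2-/- p53-/- mouse embryonic fibroblasts stably re-expressing wild-type Tsc2; percent cells positive for phospho-rpS6 Ser235/236 relative to propidium iodide stain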
Procedure, shortened: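 In MEFs grown in DMEM + 10% FBS, a 24 hrs compound exposure preceded imaging of phospho-rpS6 Ser235/236 by laser-scanning cytometry.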

[5] = target: Ubiquitin carboxyl-terminal hydrolase 2 (Homo sapiens) (UniProt O75604); assay: qHTS Validation Assay for Inhibitors of Ubiquitin-specific Protease USP2a Using CHOP2 as the Reporter (AID 463106)
Ubiquitin carboxyl-terminal hydrolase 2 (Homo sapiens), sequence (O75604 whole entry, looked up): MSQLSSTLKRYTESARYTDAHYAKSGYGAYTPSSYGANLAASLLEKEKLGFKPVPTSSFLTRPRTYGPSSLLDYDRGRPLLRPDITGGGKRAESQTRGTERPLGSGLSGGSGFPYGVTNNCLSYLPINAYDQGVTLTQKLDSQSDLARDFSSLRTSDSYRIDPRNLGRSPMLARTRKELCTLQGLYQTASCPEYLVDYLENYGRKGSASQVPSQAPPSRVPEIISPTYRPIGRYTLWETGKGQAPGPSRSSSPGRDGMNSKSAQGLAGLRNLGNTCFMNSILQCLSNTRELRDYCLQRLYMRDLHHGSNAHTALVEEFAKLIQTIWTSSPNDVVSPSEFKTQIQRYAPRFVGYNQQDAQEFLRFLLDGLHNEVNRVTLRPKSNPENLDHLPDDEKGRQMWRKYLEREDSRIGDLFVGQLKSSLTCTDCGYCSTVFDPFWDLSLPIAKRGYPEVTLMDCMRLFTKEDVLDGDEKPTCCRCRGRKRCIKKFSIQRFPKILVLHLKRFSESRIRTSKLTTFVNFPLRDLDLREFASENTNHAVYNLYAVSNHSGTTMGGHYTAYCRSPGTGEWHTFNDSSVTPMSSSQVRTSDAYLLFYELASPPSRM
Procedure, shortened: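 10nM USP2 core + cpd, 30min RT; add 25nM Ub-CHOP2/25nM substrate; 60min RT; FI 485/531nm. Buffer Tris pH 8.0, CaCl2, BME, CHAPS. Norm. to NEM = 100% inhibition; time-zero read flags fluorescent artifacts.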

[6] = target: Tumor susceptibility gene 101 protein (Homo sapiens) (UniProt Q99816); assay: qHTS Validation Assay for Iinhibitors of HIV-1 Budding by Blocking the Interaction of PTAP/TSG101 (AID 485342; calls by dose curve)
Tumor susceptibility gene 101 protein (Homo sapiens), sequence (Q99816 whole entry, looked up, the tested form may be a part): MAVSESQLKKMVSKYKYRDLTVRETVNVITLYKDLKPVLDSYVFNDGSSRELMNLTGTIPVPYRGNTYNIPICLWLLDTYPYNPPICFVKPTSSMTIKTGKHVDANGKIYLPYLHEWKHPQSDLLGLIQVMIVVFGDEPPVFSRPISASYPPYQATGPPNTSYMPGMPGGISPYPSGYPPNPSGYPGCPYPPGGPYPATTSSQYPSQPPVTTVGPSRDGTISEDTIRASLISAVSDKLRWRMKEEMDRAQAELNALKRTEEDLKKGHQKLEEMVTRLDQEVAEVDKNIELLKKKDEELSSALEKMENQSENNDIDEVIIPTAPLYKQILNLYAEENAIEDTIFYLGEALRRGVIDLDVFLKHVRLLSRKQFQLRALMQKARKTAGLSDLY
Procedure, shortened: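 Compound wells held the Tsg101 binding domain (10 uM) and a FITC-conjugated PTAP peptide (50 nM) in buffer at pH 7.5 containing 0.15 M NaCl and 0.01% Tween 20; polarization was recorded after 20 min, r.t.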

[7] = qHTS Validation Assay to Find Inhibitors of Chronic Active B-Cell Receptor Signaling (AID 485345; active = well fitted curve in the direction sought with a large enough effect in the main read-out, with a control signal flat, not every such curve was filed as active)
Procedure, shortened: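 Read-out: ratio of filter-corrected green (IkappaBalpha fusion) to red (native) luciferase signal in doxycycline-induced TMD8 cells after 4 h at 37C. Titration spanned 46 uM–3 nM; Data were normalised to basal cells and 10 uM MG-132 wells.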

[8] = target: Beta-2 adrenergic receptor (Homo sapiens) (UniProt P07550); assay: qHTS validation assay of beta-arrestin-biased ligands of beta2-adrenergic receptor (AID 485366)
Procedure, shortened: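 Values derive from curve-fitted %Activity of a luminescent beta-arrestin recruitment reporter; compounds tested up to 46 microM on Tango cells for 18 hr at 37 degrees C, 5% CO2.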

[9] = target: Thioredoxin reductase 1, cytoplasmic (Rattus norvegicus) (UniProt O89049); assay: qHTS Assay for Substrates of Mammalian Selenoprotein Thioredoxin Reductase 1 (TrxR1) (AID 488772);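 note: NADPH fluorescence in the first read after selenite addition and not the 8 min delta; a drop in NADPH fluorescence below the no-compound background marks a TrxR1 substrate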
Thioredoxin reductase 1, cytoplasmic (Rattus norvegicus), sequence (O89049 whole entry, looked up): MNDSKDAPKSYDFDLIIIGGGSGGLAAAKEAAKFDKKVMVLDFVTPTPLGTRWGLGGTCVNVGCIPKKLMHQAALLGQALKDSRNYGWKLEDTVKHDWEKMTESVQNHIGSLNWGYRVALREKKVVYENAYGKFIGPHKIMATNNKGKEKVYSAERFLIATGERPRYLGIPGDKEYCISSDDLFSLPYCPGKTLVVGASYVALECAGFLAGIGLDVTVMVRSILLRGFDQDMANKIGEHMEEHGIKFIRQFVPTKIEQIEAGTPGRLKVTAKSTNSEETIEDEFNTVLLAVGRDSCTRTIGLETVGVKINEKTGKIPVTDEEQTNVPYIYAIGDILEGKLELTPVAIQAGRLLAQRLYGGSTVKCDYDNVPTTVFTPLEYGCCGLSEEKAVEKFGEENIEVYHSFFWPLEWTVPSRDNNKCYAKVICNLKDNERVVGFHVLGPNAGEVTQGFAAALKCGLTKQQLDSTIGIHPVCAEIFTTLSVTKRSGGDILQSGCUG
Procedure, shortened: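 Quantitative HTS in Tris-HCl buffer at pH 7.5 with EDTA and Tween-20, using rat TrxR1, 400 uM NADPH and 400 uM selenite (final). A fall in initial NADPH fluorescence relative to background marked substrate behaviour.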

[10] = target: Thioredoxin reductase 1, cytoplasmic (Rattus norvegicus) (UniProt O89049); assay: qHTS Assay for Inhibitors of Mammalian Selenoprotein Thioredoxin Reductase 1 (TrxR1) (AID 488773); details: Potency: inhibition; note: potency is the fitted concentration of half-maximal effect; nearly all actives have a fitted effect of over 40% in size
Procedure, shortened: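 Steps: enzyme (90 nM) plus NADPH (400 uM final), 5 min at ~22 deg C; compound added, 15 min; selenite (400 uM final) added; fluorescence followed for 8 min. Concentration-response curves derived from the normalized delta values.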

[11] = target: M-phase phosphoprotein 8 (Homo sapiens) (UniProt Q99549); assay: qHTS Validation Assay for Inhibitors for MPP8 Chromodomain Interactions with Methylated Histone Tails (AID 488949); note: potency is the fitted concentration of half-maximal effect; nearly all actives have a fitted effect of over 55% in size
Procedure, shortened: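 Chemiluminescent proximity assay: histidine-tag capture via nickel acceptor beads, biotin peptide via streptavidin donor beads. Protein and peptide each at 50 nM, pH 7.4, with 30 min incubations at room temperature for complex formation, compound exposure and bead binding.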

[12] = target: Chromobox protein homolog 1 (Homo sapiens) (UniProt P83916); assay: qHTS Validation Assay for Inhibitors of HP1-beta Chromodomain Interactions with Methylated Histone Tails (AID 488953); note: potency is the fitted concentration of half-maximal effect; nearly all actives have a fitted effect of over 50% in size
Chromobox protein homolog 1 (Homo sapiens), sequence (P83916 whole entry, looked up): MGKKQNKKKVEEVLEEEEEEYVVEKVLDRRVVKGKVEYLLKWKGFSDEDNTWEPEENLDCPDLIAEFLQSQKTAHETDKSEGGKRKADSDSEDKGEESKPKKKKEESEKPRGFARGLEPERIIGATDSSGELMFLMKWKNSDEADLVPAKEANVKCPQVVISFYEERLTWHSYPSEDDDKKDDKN
Procedure, shortened: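 Measured as loss of AlphaScreen luminescence from streptavidin donor and nickel acceptor beads (10 ug/mL final) bridging HP1-beta and biotin-H3(1-18)K9me3, each 50 nM. Compounds met the preassembled complex for 30 min at RT.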

[13] = target: Methanococcus maripaludis chaperonin (MmCpn) (UniProt Q6LX38); assay: High-Throughput Screening for Modulators of Cytosolic Chaperonin Activity: MmCpn Primary Screen (AID 488978)
Methanococcus maripaludis chaperonin (MmCpn), sequence (Q6LX38 1-543): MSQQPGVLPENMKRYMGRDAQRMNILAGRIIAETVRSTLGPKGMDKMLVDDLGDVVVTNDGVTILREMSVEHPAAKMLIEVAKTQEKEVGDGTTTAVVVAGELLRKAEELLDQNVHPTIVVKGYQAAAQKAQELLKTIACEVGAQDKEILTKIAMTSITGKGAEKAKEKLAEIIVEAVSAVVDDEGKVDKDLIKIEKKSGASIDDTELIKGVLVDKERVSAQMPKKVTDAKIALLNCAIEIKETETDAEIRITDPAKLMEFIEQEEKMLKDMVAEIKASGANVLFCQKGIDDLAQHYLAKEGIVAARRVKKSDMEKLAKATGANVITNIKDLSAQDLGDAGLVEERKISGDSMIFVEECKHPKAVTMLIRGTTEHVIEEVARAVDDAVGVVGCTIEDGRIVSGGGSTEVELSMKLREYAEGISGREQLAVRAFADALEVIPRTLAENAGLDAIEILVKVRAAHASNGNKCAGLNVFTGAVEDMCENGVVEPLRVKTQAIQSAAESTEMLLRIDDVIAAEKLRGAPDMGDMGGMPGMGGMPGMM
Procedure, shortened: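 HTRF readout (320 nm excitation, 590/665 nm emission) of ADP generated by 50 nM MmCpn hydrolysing 30 uM ATP during 10 min at 37C; compound preincubated 5 min RT.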

[14] = target: D(1A) dopamine receptor (Homo sapiens) (UniProt P21728); assay: HTS Assay for Allosteric Agonists of the Human D1 Dopamine Receptor: Primary Screen for Agonists (AID 488981)
D(1A) dopamine receptor (Homo sapiens), sequence (P21728 whole entry, looked up): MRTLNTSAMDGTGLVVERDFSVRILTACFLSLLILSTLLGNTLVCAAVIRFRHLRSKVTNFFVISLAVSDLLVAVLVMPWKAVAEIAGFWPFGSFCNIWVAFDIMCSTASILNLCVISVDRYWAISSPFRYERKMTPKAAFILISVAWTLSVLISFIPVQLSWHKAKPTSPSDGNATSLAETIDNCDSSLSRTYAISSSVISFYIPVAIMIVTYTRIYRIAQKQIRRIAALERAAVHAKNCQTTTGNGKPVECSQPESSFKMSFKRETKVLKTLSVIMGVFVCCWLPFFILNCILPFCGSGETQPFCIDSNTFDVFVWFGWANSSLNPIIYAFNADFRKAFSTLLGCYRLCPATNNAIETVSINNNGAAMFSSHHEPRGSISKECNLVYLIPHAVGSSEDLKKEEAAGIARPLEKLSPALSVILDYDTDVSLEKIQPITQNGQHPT
Procedure, shortened: (§1)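 Calcium flux in an inducible, force-coupled HEK293 Trex D1 line (overnight at 30 C): agonist mode is the 180 s kinetic read after compound; potentiator mode is the following 180 s read after dopamine at EC20.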

[15] = target: D(1A) dopamine receptor (Homo sapiens) (UniProt P21728); assay: HTS Assay for Allosteric Agonists of the Human D1 Dopamine Receptor: Primary Screen for Potentiators (AID 488982)
Procedure, shortened: as §1

[16] = target: D(1A) dopamine receptor (Homo sapiens) (UniProt P21728); assay: HTS Assay for Allosteric Agonists of the Human D1 Dopamine Receptor: Primary Screen for Antagonists (AID 488983);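 note: calcium flux response to an EC80 dopamine challenge measured with no-wash dye; nearly all actives have a fitted effect of over 65% in size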
Procedure, shortened: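 Screening of inducible HEK293 T-REx D1 cells: compound first, EC80 dopamine 180 s later, each phase read kinetically for calcium over 180 s.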

[17] = Validation screen for small molecules that induce genotoxicity in human embryonic kidney (HEK293T) cells expressing luciferase-tagged ELG1 (AID 493106)
Procedure, shortened: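 Reporter-gene quantitative HTS in HEK293T cells carrying luciferase-tagged ELG1, whose level climbs under genotoxic stress. Compound exposure lasts 16 hr at 37 °C before luciferase detection.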

[18] = target: ATPase family AAA domain-containing protein 5 (Homo sapiens) (UniProt Q96QE3); assay: Validation screen for small molecules that inhibit ELG1-dependent DNA repair in human embryonic kidney (HEK293T) cells expressing luciferase-tagged ELG1 (AID 493107);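 note: cells co-treated with the DNA-damaging agent 5-fluorouridine alongside compound; inhibitors lower the ELG1-luciferase luminescence signal; nearly all actives have a fitted effect of over 70% in size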
Procedure, shortened: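 Quantitative HTS in HEK293T cells carrying luciferase-tagged ELG1, stimulated with 5-fluorouridine alongside compound for 16 hr. Loss of luciferase signal marks inhibition of ELG1 response.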

[19] = target: phosphoglycerate mutase (Leishmania major) (UniProt Q4Q090); assay: qHTS Validation Assay to Find Inhibitors of Phosphoglycerate Mutase (AID 504548)
phosphoglycerate mutase (Leishmania major), sequence (Q4Q090 1-553): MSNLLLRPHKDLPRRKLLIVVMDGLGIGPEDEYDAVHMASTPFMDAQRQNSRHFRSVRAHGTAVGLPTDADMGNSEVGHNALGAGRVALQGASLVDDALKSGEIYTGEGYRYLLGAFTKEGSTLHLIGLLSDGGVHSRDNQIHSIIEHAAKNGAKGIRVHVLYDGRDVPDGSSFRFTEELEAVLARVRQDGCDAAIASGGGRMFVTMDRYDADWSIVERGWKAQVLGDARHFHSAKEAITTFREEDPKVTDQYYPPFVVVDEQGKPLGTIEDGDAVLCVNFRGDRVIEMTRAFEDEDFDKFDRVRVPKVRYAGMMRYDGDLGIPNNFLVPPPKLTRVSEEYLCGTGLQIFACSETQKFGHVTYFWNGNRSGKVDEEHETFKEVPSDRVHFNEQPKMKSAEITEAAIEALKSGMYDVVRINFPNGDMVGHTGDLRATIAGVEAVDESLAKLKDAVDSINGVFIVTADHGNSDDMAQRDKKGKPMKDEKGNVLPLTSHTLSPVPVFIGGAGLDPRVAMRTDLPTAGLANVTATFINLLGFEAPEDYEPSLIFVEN
Procedure, shortened: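 Luminescent end-point read-out via Kinase-GloPlus after a 10-minute development. Reaction: 1.25nM Leishmania major PGAM with substrate and compound, 45 minutes at room temperature in TEA buffer (pH 7.6) with MgCl2 and Tween-20.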

[20] = target: Ubiquitin carboxyl-terminal hydrolase 1 (Homo sapiens) (UniProt O94782); assay: Inhibitors of USP1/UAF1: Pilot qHTS (AID 504865);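 note: rhodamine fluorescence freed from ubiquitin-rhodamine substrate followed over time; top concentration of the series differs between compounds; nearly all actives have a fitted effect of over 35% in size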
Procedure, shortened: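 Enzyme-free wells gave the negative control, while test wells held 1nM USP1/UAF1 preincubated with compound for 15 min at room temperature. Ub-Rho at 150nM final started the reaction, and fluorescence at 480/540 nm was recorded kinetically.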

[21] = NS1 protein of Zika virus - qHTS assay to identify small molecule inhibitors in human HEK 293 cells (AID 1347053); note: nearly all actives have a fitted effect of over 55% in size
Procedure, shortened: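 Following 20 h seeding, HEK 293 cells took compound, then 1 h later ZIKV MR766 (MOI = 0.5). Incubation ran 24 h at 37 C before TR-FRET detection of NS1; a drop in signal indicates inhibition.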

[22] = target: T1, Tyrosine-protein phosphatase non-receptor type substrate 1 (Homo sapiens) + Leukocyte surface antigen CD47 (Homo sapiens) (UniProt P78324+Q08722); assay: CD47-SIRPalpha protein protein interaction - HTRF assay qHTS validation (AID 1347058; active = well fitted curve in the direction sought with a large enough effect in the signal ratio, not every such curve was filed as active; the % refers to the signal ratio;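 note: recombinant soluble extracellular CD47 with His tag and biotinylated SIRPalpha domains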)
T1 sequence (P78324 whole entry, looked up, the tested form may be a part): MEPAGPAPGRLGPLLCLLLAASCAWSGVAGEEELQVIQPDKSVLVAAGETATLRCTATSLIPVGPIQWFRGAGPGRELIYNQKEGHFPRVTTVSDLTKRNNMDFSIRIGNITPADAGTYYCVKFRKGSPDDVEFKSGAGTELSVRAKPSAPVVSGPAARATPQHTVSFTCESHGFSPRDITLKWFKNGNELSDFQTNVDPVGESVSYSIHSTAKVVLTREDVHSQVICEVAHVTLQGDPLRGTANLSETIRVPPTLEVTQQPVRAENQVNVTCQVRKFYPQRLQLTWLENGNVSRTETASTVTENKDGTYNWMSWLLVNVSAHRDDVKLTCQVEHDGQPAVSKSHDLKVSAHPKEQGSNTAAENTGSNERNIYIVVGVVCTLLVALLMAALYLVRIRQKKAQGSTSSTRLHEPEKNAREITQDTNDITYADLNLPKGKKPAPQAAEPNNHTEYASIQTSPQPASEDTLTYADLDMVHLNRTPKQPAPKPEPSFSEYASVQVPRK
T1 sequence (Q08722 whole entry, looked up, the tested form may be a part): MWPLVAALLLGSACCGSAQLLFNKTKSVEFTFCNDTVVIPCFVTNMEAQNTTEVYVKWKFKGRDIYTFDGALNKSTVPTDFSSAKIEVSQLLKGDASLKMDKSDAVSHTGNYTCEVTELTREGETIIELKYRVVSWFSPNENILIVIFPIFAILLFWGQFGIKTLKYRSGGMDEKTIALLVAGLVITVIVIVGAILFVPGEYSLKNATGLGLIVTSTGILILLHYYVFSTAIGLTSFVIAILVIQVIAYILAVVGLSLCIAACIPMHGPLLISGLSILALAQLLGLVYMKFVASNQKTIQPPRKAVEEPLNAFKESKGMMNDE
Procedure, shortened: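 TR-FRET read (Ch1/Ch2 ratio) of soluble extracellular CD47 and Avi-biotinylated SIRPalpha domains in PBS pH 7.4 with 0.05% IGEPAL; 7-point compound titration. Sequential 30 min room-temperature steps; non-biotinylated SIRPalpha as control inhibitor.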

[23] = target: T1, Tyrosine-protein phosphatase non-receptor type substrate 1 (Homo sapiens) + Leukocyte surface antigen CD47 (Homo sapiens); assay: CD47-SIRPalpha protein protein interaction - Alpha assay qHTS validation (AID 1347059);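 note: bead proximity luminescence from CD47 binding SIRPalpha after compound preincubation with SIRPalpha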
Procedure, shortened: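 Binding is measured by AlphaScreen proximity: Ni-NTA acceptor beads capture His-CD47, streptavidin donor beads capture biotin-SIRPalpha. Each of three additions (SIRPalpha with compound, CD47, beads) incubates 30 min at room temperature protected from light.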

[24] = target: N-terminal Xaa-Pro-Lys N-methyltransferase 1 (Homo sapiens) (UniProt Q9BV86); assay: qHTS Assay for Inhibitors of N-terminal methyltransferase 1 (NTMT1): LOPAC validation of the NTMT1 SAHH-coupled ThioGlo3 Assay (AID 1347143);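 note: SAH from peptide methylation measured as thiol fluorescence via SAHH coupling and ThioGlo3; potency is the fitted concentration of half-maximal effect; nearly all actives have a fitted effect of over 70% in size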
Procedure, shortened: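 Inhibition of NTMT1 methylation of peptide SPKRIA is followed by converting SAH with SAHH and labelling the released thiol with ThioGlo3. Plates are read at 340/450nm before and 30 min after reagent addition, both at room temperature.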

[25] = system: Zika virus NS2B-NS3 protease (unlinked); assay: Optimization of GU AMC qHTS for Zika virus inhibitors: Unlinked NS2B-NS3 protease assay (AID 1347151); note: nearly all actives have a fitted effect of over 80% in size
Procedure, shortened: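 In this qHTS, compounds acted on 25 nM unlinked Zika NS2B–NS3 in pH 8.0 Tris/Tween buffer. Cleavage of an AMC peptide ran 15 min at room temperature, to about 20% conversion.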

[26] = qHTS to identify inhibitors of the type 1 interferon - major histocompatibility complex class I in skeletal muscle: primary screen against the NCATS LOPAC collection (AID 1347405);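 note: lytic HiBiT luminescence reporting HLA-B protein level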
Procedure, shortened: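 Cells: C25cl48 human myoblasts, HiBiT-tagged HLA-B*08:01, stimulated with IFN-beta 4.0 ng/ml. Compounds are titrated 1:4.3 over 7 points from 46 uM final and incubated 24 hrs; endogenous MHC class I is quantified by HiBiT lytic luminescence.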

[27] = qHTS for inhibitors of adenylyl cyclases using a fission yeast platform: a pilot screen against the NCATS LOPAC library (AID 1347410)
Procedure, shortened: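 Inhibition of GNAS-stimulated AC9 activity in S. pombe was inferred from derepression of a PKA-repressed fbp1-GFP reporter, measured as cytometric fluorescence after 18 h at 30C with compounds at up to 57 µM.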

[28] = target: Calcium and integrin-binding protein 1 (Homo sapiens) (UniProt Q99828); assay: Validation qHTS for Identification of Calcium Integrin Binding protein 1 (CIB1) Competitor (AID 1508618)
Calcium and integrin-binding protein 1 (Homo sapiens), sequence (Q99828 whole entry, looked up): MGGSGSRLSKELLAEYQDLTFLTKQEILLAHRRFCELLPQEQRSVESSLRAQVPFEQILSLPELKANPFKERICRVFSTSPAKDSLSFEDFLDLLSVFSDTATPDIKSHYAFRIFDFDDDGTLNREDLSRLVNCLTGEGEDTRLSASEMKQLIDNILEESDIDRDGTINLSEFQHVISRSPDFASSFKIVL
Procedure, shortened: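 Displacement of FITC-alphaIIb peptide (100 nM) from CIB1-GST (1 uM) is monitored by polarization in quantitative HTS format; buffer carries 5 mM CaCl2 and 125 mM NaCl at pH 7.4, incubations are at room temperature.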

[29] = target: Metallo-beta-lactamase type 2 (Klebsiella pneumoniae) (UniProt C7C422); assay: qHTS to identify inhibitors of the New Delhi Metallo-beta-lactamase (NDM): assay validation screen against the NCATS LOPAC Collection (AID 1794843); note: potency is the fitted concentration of half-maximal effect
Metallo-beta-lactamase type 2 (Klebsiella pneumoniae), sequence (C7C422 whole entry, looked up): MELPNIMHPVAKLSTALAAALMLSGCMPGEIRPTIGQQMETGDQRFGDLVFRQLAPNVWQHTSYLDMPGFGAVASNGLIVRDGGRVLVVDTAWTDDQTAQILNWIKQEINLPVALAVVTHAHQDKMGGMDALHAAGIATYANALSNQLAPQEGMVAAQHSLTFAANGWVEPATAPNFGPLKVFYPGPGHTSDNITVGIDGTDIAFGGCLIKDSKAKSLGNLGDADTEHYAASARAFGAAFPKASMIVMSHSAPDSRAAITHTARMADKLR
Procedure, shortened: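 Enzyme 2 nM final, 50 mM HEPES pH 7.0, 1 uM ZnSO4, 0.01% Tween20; cpds in DMSO, preincub w/ enzyme; + nitrocefin (50 uM stock); A485 at plateau; no-enzyme column as blank.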

[30] = target: Glutathione peroxidase 1 (Homo sapiens) (UniProt P07203); assay: Primary qHTS Assay for Inhibitors of Recombinant Selenoprotein Glutathione Peroxidase 1 (GPX1) (AID 1845191); note: nearly all actives have a fitted effect of over 65% in size
Glutathione peroxidase 1 (Homo sapiens), sequence (P07203 whole entry, looked up): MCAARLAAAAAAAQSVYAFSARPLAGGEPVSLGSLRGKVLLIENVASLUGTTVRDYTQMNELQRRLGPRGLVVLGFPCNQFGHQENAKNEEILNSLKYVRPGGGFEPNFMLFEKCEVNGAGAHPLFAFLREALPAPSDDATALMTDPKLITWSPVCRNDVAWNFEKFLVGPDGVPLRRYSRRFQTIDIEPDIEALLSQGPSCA
Procedure, shortened: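 10 nM GPX1 + cpd, 30 min RT; start w/ 1 mM GSH, 0.5 mM cumene hydroperoxide, 0.5 mM NADPH, 100 nM GR, 0.01% BSA; buffer 50 mM Tris-HCl pH 7.5, 2 mM EDTA, 150 mM NaCl; Fl 340/450, 0 & 15 min.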

[31] = target: Phospholipid hydroperoxide glutathione peroxidase GPX4 (Homo sapiens) (UniProt P36969); assay: Primary qHTS Assay for Inhibitors of Recombinant Selenoprotein Glutathione Peroxidase 4 (GPX4) (AID 1845192); details: outcome: dose series up to 50 µM unless noted; note: nearly all actives have a fitted effect of over 65% in size
Phospholipid hydroperoxide glutathione peroxidase GPX4 (Homo sapiens), sequence (P36969 whole entry, looked up): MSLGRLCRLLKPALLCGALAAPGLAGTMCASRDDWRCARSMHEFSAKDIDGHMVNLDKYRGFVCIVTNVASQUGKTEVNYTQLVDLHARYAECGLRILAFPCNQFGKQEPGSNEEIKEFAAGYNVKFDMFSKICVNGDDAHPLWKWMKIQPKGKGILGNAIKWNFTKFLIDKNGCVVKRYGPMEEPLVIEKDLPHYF
Procedure, shortened: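 NADPH consumption, followed by fluorescence at 340/450 nm between 0 and 15 min, reports GPX4 activity via coupled glutathione reductase (100 nM). Enzyme 200 nM was pre-exposed to compound 30 min; 0.5 mM cumene hydroperoxide and 1 mM GSH served as substrates.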

Measured: Potency

N.N.O=C(O)C1(C(=O)O)CCC1.[Pt+2]
active: [10] 0.267 µM | [11] 3.77 µM | [12] 20 µM | [24] 12.6 µM | [29] 3.98 µM
inactive: all other assays above
